TGFb inhibitor: qHTS for Inhibitors of TGF-b. Potency, µM (series often up to 46.1 µM), without a hit: at the top dose activity, negative = inhibition, hits mostly inhibitors. HepG2 CAGA-GFP TGF-b/SMAD3 reporter, GFP fluorescence, 18 h; TGF-beta stimulated, 500 pg/mL final. hit rate 1.2% among 410,000; further: potency means the concentration at half of the fitted maximal effect; on the % scale 0 is the no-effect control and ±100 the full control effect; nearly all actives have a fitted effect of over 65% in size
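HEPG2 CAGA-GFP, 1000 cells/well; 2 h settle, 37 C; cpd via pin tool; TGF-b 500 pg/mL final; 18 h, 37 C; GFP imaging ex488/em500-530; %Activity normalised to -TGF-b and +DMSO controls; CRC fit, curve class.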
DT40 TDP1 no CPT: qHTS for Inhibitors of human tyrosyl-DNA phosphodiesterase 1 (TDP1): qHTS in cells in absence of CPT | Potency, µM (titrated, usually from 46.2 µM), for the others: at the highest dose activity change, negative = growth inhibition, actives largely listed as inhibitors | AID 686978, 2013 | DT40 Tdp1-/- hTDP1 cells, no CPT, ATP luminescence, 48 h | hit rate 15% among 420,000; further: potency means the concentration at half of the fitted maximal effect; on the % scale 0 is the no-effect control and ±100 the full control effect; nearly all actives have a fitted effect of over 55% in size
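Stably hTDP1-transfected Tdp1-null chicken DT40 cells were treated with library compounds minus camptothecin and grown for at least 48 hr at 37 °C, after which cellular ATP was quantified by luminescence.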
S-ASM inh: Inhibitors of Secretory Acid Sphingomyelinase (S-ASM): qHTS; placental ASM, HMU-PC fluorogenic substrate, 60 min; Sphingomyelin phosphodiesterase (Homo sapiens), P17405; Potency, µM (highest dose often 57.5 µM), for the others: at the highest dose activity change, negative = inhibition, hits mostly inhibitors; hit rate 0.006% among 340,000; further: potency means the concentration at half of the fitted maximal effect
Target sequence (P17405 47-631 limits assumed): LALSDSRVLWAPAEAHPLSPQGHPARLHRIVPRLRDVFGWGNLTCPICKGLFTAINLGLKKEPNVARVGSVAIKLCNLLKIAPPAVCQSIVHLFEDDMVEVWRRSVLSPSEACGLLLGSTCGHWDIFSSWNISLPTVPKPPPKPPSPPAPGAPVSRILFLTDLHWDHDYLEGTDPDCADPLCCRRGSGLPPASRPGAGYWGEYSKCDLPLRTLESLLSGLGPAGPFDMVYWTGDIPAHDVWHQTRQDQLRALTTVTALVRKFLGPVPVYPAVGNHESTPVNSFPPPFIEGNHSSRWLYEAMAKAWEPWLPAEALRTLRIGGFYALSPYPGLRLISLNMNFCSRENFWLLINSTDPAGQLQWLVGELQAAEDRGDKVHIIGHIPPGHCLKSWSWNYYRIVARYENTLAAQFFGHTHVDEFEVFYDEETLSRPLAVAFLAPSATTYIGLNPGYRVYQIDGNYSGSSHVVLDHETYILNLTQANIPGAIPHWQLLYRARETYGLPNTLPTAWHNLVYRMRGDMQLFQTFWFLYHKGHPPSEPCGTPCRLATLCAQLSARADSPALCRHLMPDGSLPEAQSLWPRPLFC
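Steps: dispense placental human ASM, pin compound, wait 10 min at room temperature, add HMU-PC0 substrate at 9 uM final, incubate 60 min at 37 °C, add stop solution raising pH to 10, read fluorescence.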
HepG2 viability: qHTS for Inhibitors of TGF-b: Cytotox Counterscreen; HepG2 CAGA-GFP viability, ATP luminescence, 18 h; Potency, µM (doses to about 46.1 µM), for the others: at the highest dose activity change, negative = cytotoxicity, hits mostly cytotoxic; hit rate 0.76% among 410,000; AID 588856, 2011; further: potency means the concentration at half of the fitted maximal effect
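HepG2 CAGA-GFP cells (1000/well, DMEM with 1% FBS) received compound, then TGF-beta at 500 pg/mL final, and were incubated 18 hours at 37 degrees C. Viability was read by CellTiter-Glo luminescence. Media-only wells were set as complete cell-killing and DMSO as no toxicity.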
TDP1 cell CPT: qHTS for Inhibitors of human tyrosyl-DNA phosphodiesterase 1 (TDP1): qHTS in cells in presence of CPT; chicken DT40 Tdp1-/-;hTDP1 cells + 20 nM CPT, ATP luminescence, 48 h; Potency, µM (series often up to 46.2 µM), without a hit: at the top dose activity change, negative = growth inhibition, hits mostly inhibitors; hit rate 12% among 420,000; further: potency means the concentration at half of the fitted maximal effect; on the % scale 0 is the no-effect control and ±100 the full control effect; nearly all actives have a fitted effect of over 55% in size
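Cell growth measured by CellTiter-Glo luminescence after a minimum 48 h, 37 C compound exposure with 20 nM CPT in Tdp1-knockout DT40 cells stably expressing hTDP1, seeded 400/well; qHTS titration format.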
IL-1B inflam inh: qHTS for Inhibitors of Inflammasome Signaling: IL-1-beta AlphaLISA Primary Screen. THP-1 LPS/ATP IL-1B secretion, AlphaLISA, 16 h; active compounds read low. activity change, % at 57.5 µM. hit rate 4.7% among 360,000; in the data active means activity change below about -50%; inconclusive means mostly about -30% to -49%; further: on the % scale 0 is the no-effect control and ±100 the full control effect
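THP-1 cells pretreated 1 hr with compounds (up to 57.5 uM final), then stimulated with LPS (250 ng/mL final) plus ATP (1.25 mM final); secreted IL-1B measured by AlphaLISA after 16 hr, decreased signal indicating inhibition.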
Active calls of the source: *; ? = inconclusive; · = no result given; [ ] = another dose, or the depositor's remark. Compounds with a hit are over-represented: about 19% of the library has one in this group of screens. Unless noted, the call rests on the fitted dose curve; in most records, active means well fitted curve in the direction sought with a large enough effect; inconclusive means small, poorly fitted or top-dose-only effect, or another doubt; inactive means no such curve, though single readings can be large; an effect the other way counts as inactive or inconclusive.

SMILES | TGFb inhibitor | DT40 TDP1 no CPT | S-ASM inh | HepG2 viability | TDP1 cell CPT | IL-1B inflam inh
CCOc1ccc(CCNC(=O)COC(=O)COc2ccc(C(C)=O)cc2)cc1OCC | -12.5% | ? | 5.4% | 0.0% | 0.0% | -2.8
C=CCC[C@@H](Cc1ccc(F)cc1)C(=O)OC[C@@H]1CCCN1C(=O)[C@H](CC=C)CC(=O)N[C@H](CO)Cc1ccccc1 | 11.2µM* | 18.4µM* | -18.8% | -108.9% | ? | ?
COc1ccc(CC(=O)NC2CC(C)(C)NC(C)(C)C2)cc1OC | -3.4% | 0.8% | -1.0% | -11.3% | 3.4% | -1.5
COc1ccc(NC(=O)c2nnn(Cc3ccccc3C)c2N)c(OC)c1 | 28.0% | 6.51µM* | · | 4.4% | -28.1% | ·
CC(=O)N1CCN(c2ccc(NC(=O)c3cc(Cl)ccc3Cl)cc2)CC1 | 2.7% | -13.9% | -1.2% | -1.1% | -29.2% | -62.8*
CC(=O)c1cccc(NC(=O)COC(=O)CCNS(=O)(=O)c2ccccc2)c1 | 6.1% | -2.9% | -2.7% | 1.2% | -19.9% | 6.9
CC(=O)C(C(C)=O)C(c1ccccc1)c1nc2ccccc2[nH]c1=O (stereo unspecified) | -0.2% | 11.2% | 6.4% | 14.2% | 2.3% | 50.9
O=C(N/N=C/c1ccco1)c1cc(-c2ccncc2)nc2ccccc12 | 2.4% | 7.31µM* | -2.8% | 4.8% | 7.31µM* | 33.7
OC(c1cccc(F)c1)c1ncc(-c2ccc3ccccc3c2)[nH]1 (stereo unspecified) | -4.3% | ? | · | -34.0% | ? | 12.6
CCOc1ccccc1NC(=O)c1c(NCc2cccs2)sc2c1CCCCC2 | 17.8µM* | 20.6µM* | · | -48.1% | ? | ·
Cc1ccc(CN2C(=O)c3ccccc3Sc3ccc(C(=O)NCCN4CCOCC4)cc32)cc1 | ? | ? | -3.3% | -37.3% | ? | -16.4
CC1(C)CC2CC(C)(CN2S(=O)(=O)c2ccc(C(=O)Nc3cc(S(=O)(=O)N4CCOCC4)ccc3Cl)cc2)C1 (stereo unspecified) | 16.2% | 2.91µM* | -1.6% | 7.8% | 3.26µM* | 47.6
CCCN1CCN(C(=O)c2noc3c2COc2ccc(C)cc2-3)CC1 | -2.5% | 16.4µM* | 6.1% | -10.3% | 20.6µM* | 4.0
Cc1ccc(-c2cc(C(F)F)n3ncc(C(=O)Nc4c(C)nn(Cc5c(Cl)cccc5Cl)c4C)c3n2)cc1 | -1.2% | 14.6µM* | 1.7% | 0.3% | 10.3µM* | -6.6
CC(=O)c1ccc(OCC(O)CN2CCN(c3ccc(F)cc3)CC2)cc1 (stereo unspecified) | -10.1% | 23.1µM* | -2.5%[11.5 µM] | -6.3% | ? | -0.9
CC1CCN(S(=O)(=O)c2cccc(S(=O)(=O)N3CCCC3)c2)CC1 | -0.2% | ? | -1.1% | 8.1% | -9.0% | 15.1
CCOc1cc(CNCc2ccncc2)cc(Br)c1OCc1ccc(F)cc1 | -3.8% | 11.2µM* | -2.9% | -44.8% | 10µM* | -84.1*
O=C(CNC(=O)c1ccco1)Nc1ccc(F)c(Cl)c1 | 10.4% | 10.0% | 0.9% | 1.5% | 7.3% | -4.7
COc1ccc(-c2csc(NC(=O)c3ccco3)n2)cc1 | 0.0% | -13.1% | -6.0% | -39.2% | -6.2% | -26.3
COc1ccc(OCc2cc(C(=O)N(Cc3nccn3C)C(C)C)no2)c2ccccc12 | ? | 11.6µM* | 0.3% | -65.8% | 20.6µM* | -1.6
COc1ccc(/C=C\C(=O)CC(O)(c2ccccc2)C(F)(F)F)cc1 (stereo unspecified) | ? | 14.6µM* | -4.8% | -100.1% | 16.4µM* | -74.2*
CCc1ccc(NC(=O)c2cc(=O)c3ccc(C)c(C)c3o2)cc1 | 127.4% | 3.26µM* | · | 140.3% | 4.11µM* | ·
O=C(C1CC1)N1CCC(c2nc(-c3ccc(S(=O)(=O)NCC4CCCO4)cc3)no2)CC1 (stereo unspecified) | ? | 14.1µM* | 1.9% | -0.2% | 12.6µM* | 0.0
CCN(C(=O)C(C)OC(=O)CCCNC(=O)c1ccc(Cl)cc1)c1ccccc1 (stereo unspecified) | -26.4% | 20.6µM* | 1.7% | -11.1% | ? | -3.0
COc1ccccc1NC(=O)CN1C(=O)COc2ccc(S(=O)(=O)N3CCCCCC3)cc21 | ? | -11.3% | -2.1% | 1.5% | ? | -7.7
SMILES | TGFb inhibitor | DT40 TDP1 no CPT | S-ASM inh | HepG2 viability | TDP1 cell CPT | IL-1B inflam inh
CCCn1nc(C(=O)N2CC(=O)Nc3ccccc32)c2ccccc2c1=O | 12.2% | 14.6µM* | -1.2% | -9.6% | 20.6µM* | 40.7
COc1cc(NC(=O)CN2CCN(CC(=O)Nc3ccc(F)cc3)CC2)cc(OC)c1 | -12.4% | -19.9% | · | -27.5% | -27.5% | ·
CCc1ccc(OCCSc2nc(-c3cccc(C)c3)nc3cc(=O)[nH]n23)cc1 | -21.2% | ? | · | -15.8% | 23.1µM* | ·
Fc1ccc(Nc2nc(NCc3cccs3)nc3ccsc23)cc1 | ? | 20.6µM* | · | -40.9% | ? | -27.5
COc1ccc(N2C(=O)/C(=C/c3cccs3)NC2=S)cc1 | -4.9% | 5.8µM* | -4.0% | 6.2% | 1.46µM* | -6.4
Cc1ccc(CNC(=O)CN2C(=O)c3ccccc3S2(=O)=O)cc1 | 19.8% | 5.2% | 2.6% | -0.7% | -2.0% | -5.0
CCN1CCC(NC(=O)Nc2cccc(C(F)(F)F)c2)CC1 | -0.6% | -0.5% | -2.0% | 13.1% | -1.8% | -14.7
CCN(c1ccc(NC(=O)COC(=O)/C=C/c2cccs2)cc1)C(C)C | 26.4% | -27.8% | -2.1% | 4.2% | -11.9% | -2.6
CCN(Cc1ccc(OC)c(COC)c1)CC1CCCN(CCc2cccc(F)c2)C1 (stereo unspecified) | -1.7% | ? | 4.3% | -39.1% | ? | ?
COc1ccc(OC)c(-c2nnc3n(CCc4ccccc4)c(=O)c4ccccc4n23)c1 | 4.1% | 16.4µM* | · | -23.4% | 8.2µM* | ·
COc1ccc(C(CNC(=O)C2CC(=O)N(Cc3ccccc3)C2)N2CCOCC2)cc1 (stereo unspecified) | -0.4% | -1.0% | -3.7% | -2.5% | 9.6% | 4.4
COc1ccc(-c2oc3c(c2C#CC(C)(C)O)C(OC)CCC3)cc1 (stereo unspecified) | · | 16.4µM* | · | · | ? | -59.2*

Screening results: PubChem, National Center for Advancing Translational Sciences (NCATS)
